Compounds with a hit are over-represented: about 1.4% of the library has one in this group of screens.
MIN6 prolif-1: MIN6 beta-cell proliferation induction. MIN6 cells proliferation, ATPlite luminescence, 48 h; cells starved in 0.2% serum; 100% = growth in 10% serum. proliferation, % at 10 µM. actives 0.29% (n = 330,000). AID 2380;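 active = compounds whose signal lies at least 3.5 SD above the mean of all wells on their plate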;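 note: 0% = DMSO-treated cells in low-serum medium and 100% = 10% serum control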
OPRM1-OPRD1 inv: mu-delta opioid heterodimer inverse agonism. P35372+P41143. cell-based MOR-DOR heterodimer luminescence. inhibition, % at 9.3 µM. actives 0.21% (n = 340,000). AID 504357; in the data active = inhibition above about 22%, passing the limit was not always enough;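 note: 0% = cells with DMSO and 100% = wells without cells with DMSO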
OPRM1-OPRD1 ag: OPRM1-OPRD1 heterodimerization agonism. P35372+P41143. cells, luminescence. activation, % at 9.3 µM. actives 0.3% (n = 340,000); in the data active = activation above about 18%;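 note: 0% = vehicle-treated cells and 100% = reference agonist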
HTR5A ag ctr: HTR5A agonism, opioid heterodimer counter-screen. HTR5A agonist assay, luminescence, cell-based. actives 0.61% (n = 340,000). AID 504692. activation, % at 9.3 µM; in the data active = activation mostly above about 9.5%, no sharp cut-off; inactive = mostly below about 7.6%;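 note: 0% = cells with vehicle only and 100% = reference agonist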
Target sequence (P47898 whole entry, looked up): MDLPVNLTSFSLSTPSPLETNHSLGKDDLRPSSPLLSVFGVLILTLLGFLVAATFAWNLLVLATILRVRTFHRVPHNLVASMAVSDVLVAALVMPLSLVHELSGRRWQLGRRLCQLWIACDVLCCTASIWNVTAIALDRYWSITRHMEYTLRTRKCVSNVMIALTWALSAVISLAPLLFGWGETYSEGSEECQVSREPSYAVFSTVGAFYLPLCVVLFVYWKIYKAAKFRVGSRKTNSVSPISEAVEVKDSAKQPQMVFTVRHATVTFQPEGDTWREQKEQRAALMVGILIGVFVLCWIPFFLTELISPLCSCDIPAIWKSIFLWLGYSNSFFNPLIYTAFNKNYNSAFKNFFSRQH
pCIP destab: p/CIP protein destabilization; F442A p/CIP-EGFP cells, EGFP fluorescence, 16 h; decrease of EGFP signal, % at 10 µM; actives 0.01% (n = 290,000);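 active = EGFP signal decrease of at least 30% at 10 µM or well 3 SD below plate mean, unless failing retest; inactive = the rest, including hits failing retest or dose response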
HTR5A inv ag: inverse agonist of human HTR5A in OPRM1-OPRD1 counter-screen; P47898; HTR5A cell line, luminescence, inverse agonism; inhibition, % at 9.3 µM; actives 0.083% (n = 340,000); in the data active = inhibition mostly above about 23%, no sharp cut-off; inactive = mostly below about 18%;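 note: 0% = cells with DMSO and 100% = no-cell wells with DMSO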
MIN6 prolif-2: confirmation of inducers of beta-cell replication in MIN6 cells | shares compounds with MIN6 prolif-1 | MIN6 beta-cell proliferation, ATPlite luminescence, 48 h; cells kept in 0.2% serum; scaled between 0.2% and 10% serum | proliferation increase, % at 50 µM | 920 tested, under 10 active;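 active = proliferation increase above 40% at any of the four tested concentrations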
Starred values were filed as active, the others as inactive.

For Cc1cc(S(=O)(=O)N2CCCC(N3CCOCC3)C2)c(C)cc1Cl (stereo unspecified) the results were MIN6 prolif-1 -4.2, OPRM1-OPRD1 inv -4.8, OPRM1-OPRD1 ag 0.9, HTR5A ag ctr 0.3, pCIP destab -7.7 and HTR5A inv ag -0.7.
`Cc1ccc(CNC(=O)CCNC(=O)N2CCn3c2nc2ccccc23)cc1` gave MIN6 prolif-1 13.5*, pCIP destab -13.1 and MIN6 prolif-2 -2.0.
CC(C)Nc1nc(NC(C)(C)C)nc(Oc2ccc(=O)n(C)n2)n1 was read as MIN6 prolif-1 7.4*, OPRM1-OPRD1 inv 8.3, OPRM1-OPRD1 ag -1.6, HTR5A ag ctr 4.7, pCIP destab -6.5, HTR5A inv ag -12.7 and MIN6 prolif-2 3.9.
Screening OC12CC3C[C@H](C1)C(N1CCOCC1)[C@@H](C3)C2 (stereo partly specified) returned MIN6 prolif-1 0.4, OPRM1-OPRD1 inv 5.0, OPRM1-OPRD1 ag -1.0, HTR5A ag ctr 10.2*, pCIP destab 4.2 and HTR5A inv ag -34.6.
`O=C(c1ccco1)N1CCN(c2ccc([N+](=O)[O-])c(N3CCOCC3)c2)CC1` gave MIN6 prolif-1 9.7*, OPRM1-OPRD1 inv 10.2, OPRM1-OPRD1 ag -1.9, HTR5A ag ctr -0.1, pCIP destab -8.1, HTR5A inv ag 0.3 and MIN6 prolif-2 1.4.
`Cc1cc(Br)c(NC(=O)COC(=O)C2CCCCC2)c(Br)c1` gave MIN6 prolif-1 10.6*, OPRM1-OPRD1 inv 6.7, OPRM1-OPRD1 ag -1.7, HTR5A ag ctr 1.7, HTR5A inv ag -4.3 and MIN6 prolif-2 -5.9.
Screening O=C(OCCNc1nc(-c2ccccc2)nc2ccccc12)c1cccnc1 returned MIN6 prolif-1 -0.3, OPRM1-OPRD1 inv -5.1, OPRM1-OPRD1 ag 0.7, HTR5A ag ctr 3.3, pCIP destab -13.8 and HTR5A inv ag -8.7.
ONC(=Nc1ccccc1Cl)c1c(F)cccc1F was read as MIN6 prolif-1 0.4, OPRM1-OPRD1 inv 3.8, OPRM1-OPRD1 ag -0.7, HTR5A ag ctr -1.7 and HTR5A inv ag 8.2.
For CC(=O)N1CCN(S(=O)(=O)c2ccc3c(c2)CCC(=O)N3)CC1 the results were MIN6 prolif-1 7.4, OPRM1-OPRD1 inv -4.3, OPRM1-OPRD1 ag 1.1, HTR5A ag ctr -1.8 and HTR5A inv ag 4.3.
`COc1ccc(OC)c(NC(=O)CCn2cccc2)c1` gave MIN6 prolif-1 7.5*, OPRM1-OPRD1 inv 16.6, OPRM1-OPRD1 ag -3.0, HTR5A ag ctr 5.4, pCIP destab -9.8, HTR5A inv ag -13.7 and MIN6 prolif-2 -1.3.
Screening CC(C)c1onc(C(=O)N2CCN(c3ccccc3)CC2)c1[N+](=O)[O-] returned MIN6 prolif-1 -3.4, OPRM1-OPRD1 inv -16.4, OPRM1-OPRD1 ag 3.3, HTR5A ag ctr -0.2, pCIP destab -13.7 and HTR5A inv ag 0.7.
For CC(Oc1ccc(F)cc1)C(=O)Nc1ccc2ccccc2c1 (stereo unspecified) the results were MIN6 prolif-1 -3.3, OPRM1-OPRD1 inv 2.4, OPRM1-OPRD1 ag -0.4, HTR5A ag ctr 0.4, pCIP destab -1.3 and HTR5A inv ag -28.6.
`O=C(COc1ccc([N+](=O)[O-])cc1Cl)N1CCc2ccccc21` gave MIN6 prolif-1 0.5, OPRM1-OPRD1 inv 5.2, OPRM1-OPRD1 ag -1.2, HTR5A ag ctr 4.3 and HTR5A inv ag -10.6.
For CCN(CC)C(=O)CN1C(=O)C2CC=C(Cl)CC2C1=O (stereo unspecified) the results were MIN6 prolif-1 6.9*, OPRM1-OPRD1 inv 12.4, OPRM1-OPRD1 ag -2.3, HTR5A ag ctr 2.6, pCIP destab -5.2, HTR5A inv ag -14.4 and MIN6 prolif-2 0.6.
For COC(=O)c1nn(-c2ccccc2)c(Sc2ccc(OC)cc2)c1/C=N/O the results were MIN6 prolif-1 6.5*, OPRM1-OPRD1 inv 14.6, OPRM1-OPRD1 ag -2.7, HTR5A ag ctr 0.3, pCIP destab -5.8, HTR5A inv ag -1.0 and MIN6 prolif-2 -3.7.
`Cc1cc(C)nc(NS(=O)(=O)c2ccc(NC(=O)CCN3C(=O)c4ccccc4C3=O)cc2)n1` gave MIN6 prolif-1 8.2*, OPRM1-OPRD1 inv 7.5, OPRM1-OPRD1 ag -1.6, HTR5A ag ctr 3.8, pCIP destab 9.3, HTR5A inv ag -8.9 and MIN6 prolif-2 0.0.
`Cc1cccc(N2C(=S)NC3c4cc(Cl)ccc4OC2(C)C3C(=O)N(C)C)c1` (stereo unspecified) gave MIN6 prolif-1 6.7, OPRM1-OPRD1 inv 5.6, OPRM1-OPRD1 ag -1.2, HTR5A ag ctr -1.8, pCIP destab -1.1 and HTR5A inv ag 14.7.
`COCC(=O)Nc1sc2c(c1C(=O)OC)CCCC2` gave MIN6 prolif-1 7.7*, OPRM1-OPRD1 inv -15.2, OPRM1-OPRD1 ag 2.9, HTR5A ag ctr 3.5, pCIP destab -6.1, HTR5A inv ag 7.2 and MIN6 prolif-2 -5.5.
Screening CCOC(=O)N1CCC(NC(=O)c2cc3c(-c4ccc(OC)c(OC)c4)nn(C)c3s2)CC1 returned MIN6 prolif-1 0.0, OPRM1-OPRD1 inv 12.3, OPRM1-OPRD1 ag -2.1, HTR5A ag ctr 1.6, pCIP destab -5.7 and HTR5A inv ag -4.5.
For CC(C)OP(=O)(c1ccc(N(C)C)cc1)C(O)c1ccc(Br)cc1 (stereo unspecified) the results were MIN6 prolif-1 9.0*, OPRM1-OPRD1 inv 12.2, OPRM1-OPRD1 ag -2.1, HTR5A ag ctr -3.3, pCIP destab 0.7, HTR5A inv ag 12.8 and MIN6 prolif-2 -1.0.
For COc1ccc(NC(=O)CS(=O)c2ccc(F)cc2)cc1 (stereo unspecified) the results were MIN6 prolif-1 12.4*, OPRM1-OPRD1 inv 18.8, OPRM1-OPRD1 ag -3.5, HTR5A ag ctr -1.2, pCIP destab -9.5, HTR5A inv ag 10.7 and MIN6 prolif-2 -1.3.
For CCOc1ccc(-c2nonc2NC(=O)c2ccco2)cc1OCC the results were MIN6 prolif-1 -2.9, OPRM1-OPRD1 inv -6.0, OPRM1-OPRD1 ag 1.2, HTR5A ag ctr 12.6*, pCIP destab -5.7 and HTR5A inv ag -5.3.
For CC(=O)Nc1ccc(NC(=O)CSc2nnc(-c3cccs3)n2C)cc1 the results were MIN6 prolif-1 2.1, OPRM1-OPRD1 inv -7.7, OPRM1-OPRD1 ag 1.0, HTR5A ag ctr 6.9, pCIP destab 8.1 and HTR5A inv ag -20.4.
For Cc1ccc(S(=O)(=O)N(C)C)cc1NC(=O)COC(=O)c1n[nH]c(=O)c2ccccc12 the results were MIN6 prolif-1 11.5*, OPRM1-OPRD1 inv 4.9, OPRM1-OPRD1 ag -1.0, HTR5A ag ctr 2.2, pCIP destab 3.5, HTR5A inv ag -5.4 and MIN6 prolif-2 0.9.
For Cc1nc2ccc(NS(=O)(=O)c3cccc([N+](=O)[O-])c3)cc2s1 the results were MIN6 prolif-1 -5.7, OPRM1-OPRD1 inv -2.7, OPRM1-OPRD1 ag 0.5, HTR5A ag ctr 9.0* and HTR5A inv ag -36.9.
CCOC(=O)C1CCN(C(=O)c2ccc(N3CCCC3=O)cc2)CC1 was read as MIN6 prolif-1 -0.1, OPRM1-OPRD1 inv 9.0, OPRM1-OPRD1 ag -2.3, HTR5A ag ctr 2.6 and HTR5A inv ag 19.1.
CNC(=S)Nc1ccc([N+](=O)[O-])cc1C was read as MIN6 prolif-1 9.9*, OPRM1-OPRD1 inv 6.0, OPRM1-OPRD1 ag -1.2, HTR5A ag ctr -1.7, pCIP destab 4.0, HTR5A inv ag 25.3 and MIN6 prolif-2 -0.9.
